# Measurements taken from article PMC7862700, “An all-to-all approach to the identification of sequence-specific readers for epigenetic DNA modifications on cytosine”.
# How the values were obtained:
# Assay in all cases: DAPPL (digital affinity profiling via proximity ligation, sequencing); 10 mM Tris-HCl pH 7.5, 50 mM NaCl, 1 mM DTT, 4% glycerol, room temperature, 30 min; GST-TFs on glutathione beads, 16-mer random dsDNA library, 0.1% formaldehyde crosslink after washing; high values mean tight binding
# FEV = target: T1, FEV (Homo sapiens, UniProt Q99581 1-238); settings: protein: recombinant; tags: N-terminal GST; dsDNA, one strand shown
# T1 sequence: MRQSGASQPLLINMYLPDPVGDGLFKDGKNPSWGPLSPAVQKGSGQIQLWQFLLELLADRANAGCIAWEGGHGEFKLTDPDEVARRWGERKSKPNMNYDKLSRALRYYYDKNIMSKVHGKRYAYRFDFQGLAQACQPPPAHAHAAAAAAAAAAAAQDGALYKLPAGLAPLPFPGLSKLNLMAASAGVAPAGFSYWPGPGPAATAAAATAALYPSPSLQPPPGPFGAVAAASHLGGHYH
# Summary of the method: (§1)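 Beads coated with glutathione captured GST-fused human transcription factors that had been expressed in yeast, and the factors were then given DNA barcodes and pooled with a tag-only sample. The pools were incubated with 200 nmole of a random double-stranded 16-mer DNA library in Tris/NaCl/DTT/glycerol buffer for 30 min at room temperature, washed, crosslinked with 0.1% formaldehyde and proximity-ligated with BsaI/T4 ligase at 37 °C for 1 h. PCR amplification and Illumina NextSeq500 sequencing came last. Binding signal is each hexamer's read frequency for a factor divided by its frequency for the tag-only sample.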
# ETV5 = ETV5 (Homo sapiens, UniProt P41161 1-510); settings: protein: recombinant; tags: N-terminal GST; dsDNA, one strand shown
# Summary of the method: as §1
# HSF1 = HSF1 (Homo sapiens, UniProt Q00613 1-529); settings: protein: recombinant; tags: N-terminal GST; chain copies: 3; dsDNA, one strand shown
# Summary of the method: as §1
# SPIC = target: T2, SPIC (Homo sapiens, UniProt Q8N5J4 1-248); settings: protein: recombinant; tags: N-terminal GST; dsDNA, one strand shown
# T2 sequence: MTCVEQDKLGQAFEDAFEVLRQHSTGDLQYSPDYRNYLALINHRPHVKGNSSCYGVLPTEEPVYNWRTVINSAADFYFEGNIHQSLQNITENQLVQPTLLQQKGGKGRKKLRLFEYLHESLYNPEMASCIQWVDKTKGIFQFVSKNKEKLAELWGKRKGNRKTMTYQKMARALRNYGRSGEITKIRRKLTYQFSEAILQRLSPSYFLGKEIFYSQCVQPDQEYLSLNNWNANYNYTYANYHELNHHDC
# Summary of the method: as §1
# ELF4 = ELF4 (Homo sapiens, UniProt Q99607 1-663); settings: protein: recombinant; tags: N-terminal GST; dsDNA, one strand shown
# Summary of the method: as §1
# ELK4 = target: T3, ELK4 (Homo sapiens, UniProt P28324-2 1-405); settings: protein: recombinant; tags: N-terminal GST; dsDNA, one strand shown
# T3 sequence: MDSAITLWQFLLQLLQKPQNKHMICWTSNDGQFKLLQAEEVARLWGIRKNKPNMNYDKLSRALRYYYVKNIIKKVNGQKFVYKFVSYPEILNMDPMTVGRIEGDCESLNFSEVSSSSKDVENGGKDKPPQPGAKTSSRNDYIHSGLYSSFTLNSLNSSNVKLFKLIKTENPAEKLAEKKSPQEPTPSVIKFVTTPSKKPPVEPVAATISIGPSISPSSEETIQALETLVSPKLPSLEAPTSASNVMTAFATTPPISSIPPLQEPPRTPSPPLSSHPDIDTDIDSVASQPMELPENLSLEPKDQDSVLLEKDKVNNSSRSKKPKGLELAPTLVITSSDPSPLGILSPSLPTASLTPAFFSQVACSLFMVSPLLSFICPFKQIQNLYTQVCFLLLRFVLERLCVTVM
# Summary of the method: as §1
# ETV2 = target: T4, ETV2 (Homo sapiens, UniProt O00321 1-342); settings: protein: recombinant; tags: N-terminal GST; dsDNA, one strand shown
# T4 sequence: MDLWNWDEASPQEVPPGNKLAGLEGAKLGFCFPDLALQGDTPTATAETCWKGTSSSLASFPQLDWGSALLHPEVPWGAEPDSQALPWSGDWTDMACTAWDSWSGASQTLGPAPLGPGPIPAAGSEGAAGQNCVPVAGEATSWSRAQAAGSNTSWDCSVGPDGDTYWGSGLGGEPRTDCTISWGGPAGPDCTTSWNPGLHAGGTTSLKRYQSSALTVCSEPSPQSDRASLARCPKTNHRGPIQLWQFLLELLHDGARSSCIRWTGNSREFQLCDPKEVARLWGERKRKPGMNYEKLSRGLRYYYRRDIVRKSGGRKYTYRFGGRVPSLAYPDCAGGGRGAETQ
# Summary of the method: as §1
# ELF3 = target: T5, ELF3 (Homo sapiens, UniProt P78545 1-371); settings: protein: recombinant; tags: N-terminal GST; dsDNA, one strand shown
# T5 sequence: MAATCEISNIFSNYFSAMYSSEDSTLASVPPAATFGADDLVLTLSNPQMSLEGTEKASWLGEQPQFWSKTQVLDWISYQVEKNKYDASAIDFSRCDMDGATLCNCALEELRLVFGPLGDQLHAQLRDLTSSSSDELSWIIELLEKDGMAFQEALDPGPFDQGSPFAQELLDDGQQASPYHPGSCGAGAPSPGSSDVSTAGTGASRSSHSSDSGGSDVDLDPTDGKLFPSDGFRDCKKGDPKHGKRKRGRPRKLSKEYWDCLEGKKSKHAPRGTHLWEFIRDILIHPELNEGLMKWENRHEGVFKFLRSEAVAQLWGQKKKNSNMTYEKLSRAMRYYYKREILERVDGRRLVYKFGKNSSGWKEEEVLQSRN
# Summary of the method: as §1
# CRX = CRX (Homo sapiens, UniProt O43186 1-299); settings: protein: recombinant; tags: N-terminal GST; dsDNA, one strand shown
# Summary of the method: as §1
# ETV1 = ETV1 (Homo sapiens, UniProt P50549 1-477); settings: protein: recombinant; tags: N-terminal GST; dsDNA, one strand shown
# Summary of the method: as §1
# ERF = target: T6, ERF (Homo sapiens, UniProt P50548 1-548); settings: protein: recombinant; tags: N-terminal GST; dsDNA, one strand shown
# T6 sequence: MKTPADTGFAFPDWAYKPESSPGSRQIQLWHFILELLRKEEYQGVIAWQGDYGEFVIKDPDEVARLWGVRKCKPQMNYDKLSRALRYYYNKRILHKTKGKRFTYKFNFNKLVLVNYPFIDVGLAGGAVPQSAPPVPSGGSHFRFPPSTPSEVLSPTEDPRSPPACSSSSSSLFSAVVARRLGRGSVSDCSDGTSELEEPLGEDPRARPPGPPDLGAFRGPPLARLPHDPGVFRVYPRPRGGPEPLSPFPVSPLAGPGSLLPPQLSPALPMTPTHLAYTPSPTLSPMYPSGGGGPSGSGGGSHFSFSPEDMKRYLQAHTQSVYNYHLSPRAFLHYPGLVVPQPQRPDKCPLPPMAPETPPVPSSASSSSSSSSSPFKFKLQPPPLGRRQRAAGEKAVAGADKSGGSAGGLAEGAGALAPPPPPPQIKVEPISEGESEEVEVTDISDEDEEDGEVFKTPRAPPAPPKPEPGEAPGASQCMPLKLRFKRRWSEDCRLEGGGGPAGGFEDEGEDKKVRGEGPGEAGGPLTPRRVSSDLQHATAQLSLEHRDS
# Summary of the method: as §1
# ETV3L = target: T7, ETV3L (Homo sapiens, UniProt Q6ZN32 1-361); settings: protein: recombinant; tags: N-terminal GST; dsDNA, one strand shown
# T7 sequence: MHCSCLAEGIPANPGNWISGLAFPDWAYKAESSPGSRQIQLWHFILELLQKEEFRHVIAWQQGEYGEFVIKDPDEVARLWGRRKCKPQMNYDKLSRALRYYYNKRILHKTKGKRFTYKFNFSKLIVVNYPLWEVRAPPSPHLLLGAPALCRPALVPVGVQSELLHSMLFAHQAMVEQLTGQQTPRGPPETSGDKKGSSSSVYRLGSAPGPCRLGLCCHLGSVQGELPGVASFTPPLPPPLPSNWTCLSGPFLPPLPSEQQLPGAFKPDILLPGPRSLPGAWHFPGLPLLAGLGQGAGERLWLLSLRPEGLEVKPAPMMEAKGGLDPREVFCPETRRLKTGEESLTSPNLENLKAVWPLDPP
# Summary of the method: as §1
# ETS2 = target: T8, ETS2 (Homo sapiens, UniProt P15036 1-469); settings: protein: recombinant; tags: N-terminal GST; dsDNA, one strand shown
# T8 sequence: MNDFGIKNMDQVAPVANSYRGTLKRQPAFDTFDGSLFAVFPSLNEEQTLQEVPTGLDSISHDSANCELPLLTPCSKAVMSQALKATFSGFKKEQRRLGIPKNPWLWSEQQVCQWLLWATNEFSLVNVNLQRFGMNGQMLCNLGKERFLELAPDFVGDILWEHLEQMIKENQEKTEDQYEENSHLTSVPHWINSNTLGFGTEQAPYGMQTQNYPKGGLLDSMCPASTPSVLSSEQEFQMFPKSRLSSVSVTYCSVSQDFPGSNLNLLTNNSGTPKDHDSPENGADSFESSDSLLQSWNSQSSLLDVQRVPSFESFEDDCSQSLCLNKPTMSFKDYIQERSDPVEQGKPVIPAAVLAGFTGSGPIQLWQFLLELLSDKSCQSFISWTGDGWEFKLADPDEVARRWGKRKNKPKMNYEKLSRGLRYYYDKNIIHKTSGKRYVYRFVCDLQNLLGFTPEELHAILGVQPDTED
# Summary of the method: as §1
# SPDEF = target: T9, SPDEF (Homo sapiens, UniProt O95238 1-335); settings: protein: recombinant; tags: N-terminal GST; dsDNA, one strand shown
# T9 sequence: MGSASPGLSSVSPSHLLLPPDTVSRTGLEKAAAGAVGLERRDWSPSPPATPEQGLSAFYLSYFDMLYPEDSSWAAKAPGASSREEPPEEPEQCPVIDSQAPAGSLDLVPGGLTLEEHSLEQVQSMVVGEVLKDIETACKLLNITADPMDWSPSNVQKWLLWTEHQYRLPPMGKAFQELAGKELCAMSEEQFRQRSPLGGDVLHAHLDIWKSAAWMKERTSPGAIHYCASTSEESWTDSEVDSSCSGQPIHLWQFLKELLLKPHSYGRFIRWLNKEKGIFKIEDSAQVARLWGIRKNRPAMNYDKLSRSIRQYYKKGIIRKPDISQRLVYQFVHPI
# Summary of the method: as §1
# ETV7 = target: T10, ETV7 (Homo sapiens, UniProt Q9Y603 1-341); settings: protein: recombinant; tags: N-terminal GST; dsDNA, one strand shown
# T10 sequence: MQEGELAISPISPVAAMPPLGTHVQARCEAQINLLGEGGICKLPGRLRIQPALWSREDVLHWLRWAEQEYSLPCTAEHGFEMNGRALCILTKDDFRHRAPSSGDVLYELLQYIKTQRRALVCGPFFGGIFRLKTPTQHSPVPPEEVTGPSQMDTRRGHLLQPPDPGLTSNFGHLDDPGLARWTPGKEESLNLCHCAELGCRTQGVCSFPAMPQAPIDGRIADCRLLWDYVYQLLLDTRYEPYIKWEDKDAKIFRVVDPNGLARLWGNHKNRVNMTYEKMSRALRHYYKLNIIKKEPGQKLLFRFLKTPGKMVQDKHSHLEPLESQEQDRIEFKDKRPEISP
# Summary of the method: as §1
# ELF5 = target: T11, ELF5 (Homo sapiens, UniProt Q9UKW6-2 1-255); settings: protein: recombinant; tags: N-terminal GST; dsDNA, one strand shown
# T11 sequence: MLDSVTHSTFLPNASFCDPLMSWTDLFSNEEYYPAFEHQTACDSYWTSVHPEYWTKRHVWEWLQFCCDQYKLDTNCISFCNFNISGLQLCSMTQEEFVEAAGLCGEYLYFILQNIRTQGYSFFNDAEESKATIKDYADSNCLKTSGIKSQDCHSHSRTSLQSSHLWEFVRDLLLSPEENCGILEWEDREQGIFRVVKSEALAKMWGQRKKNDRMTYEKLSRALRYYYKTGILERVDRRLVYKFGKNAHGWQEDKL
# Summary of the method: as §1
# ETV3 = target: T12, ETV3 (Homo sapiens, UniProt P41162-2 1-143); settings: protein: recombinant; tags: N-terminal GST; dsDNA, one strand shown
# T12 sequence: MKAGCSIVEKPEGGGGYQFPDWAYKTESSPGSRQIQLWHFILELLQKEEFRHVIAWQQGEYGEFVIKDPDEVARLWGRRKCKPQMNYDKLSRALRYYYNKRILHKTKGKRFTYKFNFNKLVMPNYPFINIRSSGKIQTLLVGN
# Summary of the method: as §1
# ETV6 = ETV6 (Homo sapiens, UniProt P41212 1-452); settings: protein: recombinant; tags: N-terminal GST; dsDNA, one strand shown
# Summary of the method: as §1
# Chain of HSF1 (Q00613 whole entry): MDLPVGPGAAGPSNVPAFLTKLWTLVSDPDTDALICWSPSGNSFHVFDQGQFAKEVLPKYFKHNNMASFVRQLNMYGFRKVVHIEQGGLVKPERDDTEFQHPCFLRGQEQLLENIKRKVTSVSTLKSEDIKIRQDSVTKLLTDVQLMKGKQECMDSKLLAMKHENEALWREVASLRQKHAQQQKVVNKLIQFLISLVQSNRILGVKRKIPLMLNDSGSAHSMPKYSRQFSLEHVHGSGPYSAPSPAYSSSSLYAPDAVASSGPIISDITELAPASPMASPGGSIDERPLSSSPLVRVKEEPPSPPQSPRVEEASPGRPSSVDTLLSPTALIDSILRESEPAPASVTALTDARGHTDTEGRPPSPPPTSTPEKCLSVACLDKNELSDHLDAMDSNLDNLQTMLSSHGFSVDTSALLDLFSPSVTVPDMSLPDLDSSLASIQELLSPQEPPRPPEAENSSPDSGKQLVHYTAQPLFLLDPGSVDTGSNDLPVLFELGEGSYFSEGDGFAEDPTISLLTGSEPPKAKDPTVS
# Chain of ETV6 (P41212 whole entry): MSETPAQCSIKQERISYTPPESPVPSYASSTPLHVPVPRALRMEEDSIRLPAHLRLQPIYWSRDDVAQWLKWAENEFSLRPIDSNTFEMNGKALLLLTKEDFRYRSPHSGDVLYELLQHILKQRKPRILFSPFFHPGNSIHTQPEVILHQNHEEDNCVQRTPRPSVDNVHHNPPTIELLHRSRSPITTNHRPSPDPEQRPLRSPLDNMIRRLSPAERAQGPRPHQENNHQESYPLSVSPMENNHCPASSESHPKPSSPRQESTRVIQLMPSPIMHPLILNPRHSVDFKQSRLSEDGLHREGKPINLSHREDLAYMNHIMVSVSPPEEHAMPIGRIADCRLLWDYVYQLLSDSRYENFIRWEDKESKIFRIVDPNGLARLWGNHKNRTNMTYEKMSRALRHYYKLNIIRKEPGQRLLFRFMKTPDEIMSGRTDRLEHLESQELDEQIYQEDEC
# Chain of ETV5 (P41161 whole entry): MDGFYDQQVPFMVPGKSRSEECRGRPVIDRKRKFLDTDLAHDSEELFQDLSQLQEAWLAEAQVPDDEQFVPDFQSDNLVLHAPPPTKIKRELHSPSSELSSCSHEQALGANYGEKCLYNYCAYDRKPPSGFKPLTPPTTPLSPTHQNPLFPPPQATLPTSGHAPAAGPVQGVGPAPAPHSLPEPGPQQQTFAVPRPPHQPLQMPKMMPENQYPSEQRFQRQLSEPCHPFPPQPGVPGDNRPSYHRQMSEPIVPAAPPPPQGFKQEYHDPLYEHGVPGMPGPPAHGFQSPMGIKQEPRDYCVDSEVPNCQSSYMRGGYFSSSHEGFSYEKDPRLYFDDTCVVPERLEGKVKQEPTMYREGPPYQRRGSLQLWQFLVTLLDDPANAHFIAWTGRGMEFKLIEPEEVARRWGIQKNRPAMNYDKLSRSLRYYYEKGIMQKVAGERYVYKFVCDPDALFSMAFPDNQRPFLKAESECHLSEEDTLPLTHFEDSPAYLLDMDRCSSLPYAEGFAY
# Chain of ELF4 (Q99607 whole entry): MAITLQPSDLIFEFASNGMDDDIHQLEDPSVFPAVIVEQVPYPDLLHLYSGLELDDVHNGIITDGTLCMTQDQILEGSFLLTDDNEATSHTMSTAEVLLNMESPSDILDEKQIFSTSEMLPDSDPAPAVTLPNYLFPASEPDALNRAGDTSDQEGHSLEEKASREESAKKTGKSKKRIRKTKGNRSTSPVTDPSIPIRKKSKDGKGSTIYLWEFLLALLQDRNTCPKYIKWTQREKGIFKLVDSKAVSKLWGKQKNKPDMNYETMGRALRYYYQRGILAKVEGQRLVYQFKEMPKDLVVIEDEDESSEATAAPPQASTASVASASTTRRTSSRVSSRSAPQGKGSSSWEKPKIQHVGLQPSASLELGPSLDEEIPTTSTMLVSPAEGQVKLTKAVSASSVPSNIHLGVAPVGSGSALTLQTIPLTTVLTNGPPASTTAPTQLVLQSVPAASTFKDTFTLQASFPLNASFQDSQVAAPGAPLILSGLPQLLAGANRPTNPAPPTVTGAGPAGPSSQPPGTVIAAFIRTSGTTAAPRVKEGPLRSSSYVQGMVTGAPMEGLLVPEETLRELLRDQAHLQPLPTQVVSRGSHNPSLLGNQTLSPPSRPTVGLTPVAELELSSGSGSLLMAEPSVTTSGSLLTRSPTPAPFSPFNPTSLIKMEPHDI
# Chain of CRX (O43186 whole entry): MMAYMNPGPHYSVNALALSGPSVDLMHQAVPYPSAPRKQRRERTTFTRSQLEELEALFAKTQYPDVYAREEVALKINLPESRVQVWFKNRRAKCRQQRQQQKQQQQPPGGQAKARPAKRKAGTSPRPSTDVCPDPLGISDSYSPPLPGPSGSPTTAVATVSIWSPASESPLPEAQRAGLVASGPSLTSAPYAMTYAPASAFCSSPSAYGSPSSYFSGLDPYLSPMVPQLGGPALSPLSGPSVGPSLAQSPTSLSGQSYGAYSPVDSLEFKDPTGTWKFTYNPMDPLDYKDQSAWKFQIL
# Chain of ETV1 (P50549 whole entry): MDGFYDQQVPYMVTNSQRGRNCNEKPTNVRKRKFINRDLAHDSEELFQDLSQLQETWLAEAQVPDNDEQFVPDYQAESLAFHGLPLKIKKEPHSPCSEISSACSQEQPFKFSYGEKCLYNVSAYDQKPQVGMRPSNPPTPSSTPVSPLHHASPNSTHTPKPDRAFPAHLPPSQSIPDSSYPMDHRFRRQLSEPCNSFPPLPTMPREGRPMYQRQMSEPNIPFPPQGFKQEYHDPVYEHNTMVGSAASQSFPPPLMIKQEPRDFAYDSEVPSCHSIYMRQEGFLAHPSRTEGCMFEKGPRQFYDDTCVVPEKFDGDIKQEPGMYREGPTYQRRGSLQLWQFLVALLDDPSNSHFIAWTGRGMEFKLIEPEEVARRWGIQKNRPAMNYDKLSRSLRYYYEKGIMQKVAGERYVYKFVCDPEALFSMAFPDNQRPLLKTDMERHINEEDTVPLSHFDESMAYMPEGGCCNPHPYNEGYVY
sequence,measurement,setting,value
GATTTC,binding signal,FEV,"2.86 fold enrichment (6-mer frequency, TF over GST control)"
same,binding signal,ETV5,"1.92 fold enrichment (6-mer frequency, TF over GST control)"
same,binding signal,HSF1,"1.56 fold enrichment (6-mer frequency, TF over GST control)"
same,binding signal,SPIC,"1.65 fold enrichment (6-mer frequency, TF over GST control)"
same,binding signal,ELF4,"1.7 fold enrichment (6-mer frequency, TF over GST control)"
same,binding signal,ELK4,"1.64 fold enrichment (6-mer frequency, TF over GST control)"
same,binding signal,ETV2,"1.64 fold enrichment (6-mer frequency, TF over GST control)"
same,binding signal,ELF3,"1.62 fold enrichment (6-mer frequency, TF over GST control)"
same,binding signal,CRX,"1.52 fold enrichment (6-mer frequency, TF over GST control)"
same,binding signal,ETV1,"1.79 fold enrichment (6-mer frequency, TF over GST control)"
same,binding signal,ERF,"1.57 fold enrichment (6-mer frequency, TF over GST control)"
same,binding signal,ETV3L,"1.73 fold enrichment (6-mer frequency, TF over GST control)"
same,binding signal,ETS2,"1.79 fold enrichment (6-mer frequency, TF over GST control)"
same,binding signal,SPDEF,"1.66 fold enrichment (6-mer frequency, TF over GST control)"
same,binding signal,ETV7,"1.56 fold enrichment (6-mer frequency, TF over GST control)"
same,binding signal,ELF5,"2.07 fold enrichment (6-mer frequency, TF over GST control)"
same,binding signal,ETV3,"1.71 fold enrichment (6-mer frequency, TF over GST control)"
same,binding signal,ETV6,"1.8 fold enrichment (6-mer frequency, TF over GST control)"
